# Values joined by “and” are separate entries in the source; they are usually repeats but may differ in a detail not shown here. Equal values may be shown once. Records with an inconclusive call do not appear. A call without a number means that no potency is given here. Some structures have more than one record in an assay (separate samples or runs), and their calls can disagree. Active and inactive are the calls of the source. Calls come from the whole dose curve.
# Assay: qHTS assay to identify small molecule agonists of the progesterone receptor (PR) signaling pathway - cell viability counter screen (AID 1346799); note: nearly all actives have a fitted effect of over 45% in size
# Details: PR-UAS-bla HEK293T viability, CellTiter-Glo luminescence, 16 h; series mostly up to 92.4 µM
# Excerpt: National Center for Advancing Translational Sciences [NCATS]
# NIH Chemical Genomics Center [NCGC]
# U.S. Environmental Protection Agency [EPA]
# National Institutes of Environmental Health Sciences [NIEHS]
# National Toxicology Program [NTP]
# U.S. Food and Drug Administration [FDA]
# Progesterone receptor (PR), a nuclear hormone receptor, plays an important role in development, metabolic homeostasis and reproduction. It is activated by the steroid hormone progesterone. Endocrine disrupting chemicals (EDCs) and their interactions with steroid hormone receptors like PR causes disruption of normal endocrine function. To identify the compounds that stimulate PR signaling, a PR-UAS-bla GripTite cell line i.e. PR-UAS-bla HEK293T (Invitrogen, Carlsbad, CA, USA) containing a beta-lactamase reporter gene under the control of an UAS response element was used to screen Tox21 10K compound library. The cytotoxicity of the Tox21 compound library against the PR-bla cell line was tested in parallel by measuring the cell viability using CellTiter-Glo assay in the same wells.
# Tox21 Assay Protocol Summary:
# PR-UAS-bla HEK293T cells were dispensed at 3,000 cells/5 uL of assay medium containing 2% charcoal stripped FBS per well into black wall/clear-bottom 1536-well plates using a Multidrop Combi (ThermoFisher Scientific, Waltham, MA) dispenser. After the assay plates were incubated at a 37C and 5% CO2 for 6 hr, 23 nL of compounds dissolved in DMSO, positive controls or DMSO only was transferred to the assay plate by a Pintool station (Kalypsys, San Diego, CA). The plates were incubated at 37C and 5% CO2 for 16 hr. Then 1 uL of LiveBLAzer B/G FRET substrate was added using a Flying Reagent Dispenser (FRD, Aurora Discovery, San Diego, CA), the plates were incubated at room temperature for 2 hours, and fluorescence intensity was measured by an Envision plate reader (PerkinElmer, Shelton, CT). For cell viability readout that measures cytotoxicity, 4 uL/well of CellTiter-Glo reagent was added into the assay plates using a FRD. After 30 min incubation at room temperature, the luminescence intensity in the plates was measured using a ViewLux (PerkinElmer) plate reader.
# Potency is the fitted concentration of half-maximal effect.
row,SMILES,Potency
1,c1ccc2sc(SSN3CCOCC3)nc2c1,inactive
2,CCCCC(CC)COP(=O)(OCC(CC)CCCC)OCC(CC)CCCC (stereo not given),inactive
3,COC(=O)c1ccccc1,inactive
4,Cc1[nH]c(=O)c(C#N)cc1-c1ccncc1,2.73 µM (active) and inactive
5,CC(C)=CCCC(C)CCO (stereo not given),inactive
6,Cc1cccc(C(=O)O)c1,inactive
7,Nc1ccc(S(=O)(=O)Nc2cnc3ccccc3n2)cc1,inactive
8,CC(C)CC(C)(O)C#CC(C)(O)CC(C)C (stereo not given),inactive
9,Cc1cc2nc3c(=O)[nH]c(=O)nc-3n(C[C@H](O)[C@H](O)[C@H](O)CO)c2cc1C,inactive
10,CC1=CC2C3CC(C=C3C)C2C1 (stereo not given),inactive
11,c1ccc(Nc2ccccc2)cc1,inactive
12,O=S(=O)(O)c1ccc(O)cc1,inactive
13,Brc1cc(Oc2cc(Br)c(Br)c(Br)c2Br)c(Br)c(Br)c1Br,2.18 µM (active) and inactive
14,CN(C)c1nc(N(C)C)nc(N(C)C)n1,inactive
15,c1ccncc1,inactive
16,O=P(O)(O)O,inactive
17,CNCCCC12CCC(c3ccccc31)c1ccccc12,19.3 µM (active) and inactive
18,CN1C(C(=O)Nc2ccccn2)=C(O)c2ccccc2S1(=O)=O,inactive
19,COC(=O)CCC(=O)OC,inactive
20,CCC(C)(O)CCCC(C)C (stereo not given),inactive

row,SMILES,Potency
1,O=C(c1ccc(OCCN2CCCCC2)cc1)c1c(-c2ccc(O)cc2)sc2cc(O)ccc12,48.6 µM (active) and 68.6 µM (active) and 29.8 µM (active)
2,Nc1ccc(Cl)cc1Cl,inactive
3,CC(C)OC=O,inactive
4,CC(=O)C1(C)CC2=C(CCCC2(C)C)CC1C (stereo not given),inactive
5,OC[C@H]1O[C@@H]2O[C@H]3[C@H](O)[C@@H](O)[C@@H](O[C@H]4[C@H](O)[C@@H](O)[C@@H](O[C@H]5[C@H](O)[C@@H](O)[C@@H](O[C@H]6[C@H](O)[C@@H](O)[C@@H](O[C@H]7[C@H](O)[C@@H](O)[C@@H](O[C@H]8[C@H](O)[C@@H](O)[C@@H](O[C@H]1[C@H](O)[C@H]2O)O[C@@H]8CO)O[C@@H]7CO)O[C@@H]6CO)O[C@@H]5CO)O[C@@H]4CO)O[C@@H]3CO,24.4 µM (active) and inactive
6,OCCO,inactive
7,C/C=C/C(=O)O,inactive
8,COc1ccccc1/C=C/C=O,inactive
9,C=CC(C)(CCC=C(C)C)OC(C)=O (stereo not given),inactive
10,CCCc1c(OCCCCc2nn[nH]n2)ccc(C(C)=O)c1O,inactive
11,O=C1c2cccc(O)c2C(=O)c2c(O)cccc21,inactive
12,CCCCOCCOCCOCCO,inactive
13,C[C@]12CCC(=O)C=C1CC[C@@H]1[C@@H]2C(=O)C[C@@]2(C)[C@H]1CC[C@]2(O)C(=O)CO,inactive
14,CCCCCCCCCC(=O)OC,inactive
15,Nc1ncnc2nc[nH]c12,inactive
16,O=C(OCc1ccccc1)c1ccccc1O,inactive
17,CCC(C)CO (stereo not given),inactive
18,NC=O,inactive
19,COc1ccc(OC)c(C(O)CNC(=O)CN)c1 (stereo not given),inactive
20,C=C(C)C(=O)OCCOC(=O)C(=C)C,inactive
